Here are results for 21 compounds from PubChem BioAssay (NCATS).

Test [1] concerns the target Rap guanine nucleotide exchange factor 3 (Homo sapiens) (UniProt O95398). Nature of the test: Confirmatory qHTS for agonist of cAMP-regulated guanine nucleotide exchange factor 3 (EPAC1) (AID 1645881).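 Also: EPAC1 catalysed release of BODIPY-GDP from Rap1B seen as fluorescence loss; 100% = effect of cAMP agonist control; nearly all actives have a fitted effect of over 75% in size.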 A general note: qHTS replaces the single test concentration by a dilution series.
Test [2] deals with Rap guanine nucleotide exchange factor 4 (Homo sapiens) (UniProt Q8WZA2). Nature of the test: Confirmatory qHTS for agonist of cAMP-regulated guanine nucleotide exchange factor 4 (EPAC2) (AID 1645884).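 Also: nucleotide exchange releases bodipy-GDP from Rap1 and this lowers its fluorescence; % is scaled to controls: 0 for no effect and ±100 for the full control effect; nearly all actives have a fitted effect of over 65% in size.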
The target is the same in test [3]. Nature of the test: Confirmatory qHTS for antagonist of cAMP-regulated guanine nucleotide exchange factor 4 (EPAC2) (AID 1645885). Also: nearly all actives have a fitted effect of over 25% in size. Also: potency is read from the fitted curve at half-maximal effect. As to activity change, negative = inhibition: % is scaled to controls: 0 for no effect and ±100 for the full control effect.
Test [4] has as its target Rap guanine nucleotide exchange factor 3 (Homo sapiens) (UniProt O95398). Nature of the test: Counterscreen qHTS for antagonist of cAMP-regulated guanine nucleotide exchange factor 3 (EPAC1) (AID 1645888).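 Also: fluorescence loss as bound BODIPY-GDP is released from Rap1B; % of control where 0% means no effect.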 The essentials:
(§1)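 Measured: fluorescence of BODIPY-GDP bound to Rap1B, which falls as exchange proceeds. Conditions include 50 uM competing GDP, 5 and 30 min reads, and a later cAMP challenge for antagonist detection.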
A general note: A counterscreen serves to expose hits that act by an unwanted route or on another target.

The target is the same in test [5]. Put plainly: Counterscreen qHTS for agonist of cAMP-regulated guanine nucleotide exchange factor 3 (EPAC1) (AID 1645889). Also: nearly all actives have a fitted effect of over 40% in size. Also: potency is read from the fitted curve at half-maximal effect. As to activation: % of control where 0% means no effect. The method in brief:
as §1

Records with an inconclusive call do not appear. Unmarked numbers belong to inactive results. Activity calls are given as the source filed them. Calls follow the shape of the dose curve; as a rule, active = well fitted curve in the direction sought with a large enough effect; inconclusive = small, poorly fitted or top-dose-only effect, or another doubt; inactive = no such curve, though single readings can be large; an effect the other way counts as inactive or inconclusive.

Chain of Rap guanine nucleotide exchange factor 3 (Homo sapiens) (O95398 whole entry, looked up): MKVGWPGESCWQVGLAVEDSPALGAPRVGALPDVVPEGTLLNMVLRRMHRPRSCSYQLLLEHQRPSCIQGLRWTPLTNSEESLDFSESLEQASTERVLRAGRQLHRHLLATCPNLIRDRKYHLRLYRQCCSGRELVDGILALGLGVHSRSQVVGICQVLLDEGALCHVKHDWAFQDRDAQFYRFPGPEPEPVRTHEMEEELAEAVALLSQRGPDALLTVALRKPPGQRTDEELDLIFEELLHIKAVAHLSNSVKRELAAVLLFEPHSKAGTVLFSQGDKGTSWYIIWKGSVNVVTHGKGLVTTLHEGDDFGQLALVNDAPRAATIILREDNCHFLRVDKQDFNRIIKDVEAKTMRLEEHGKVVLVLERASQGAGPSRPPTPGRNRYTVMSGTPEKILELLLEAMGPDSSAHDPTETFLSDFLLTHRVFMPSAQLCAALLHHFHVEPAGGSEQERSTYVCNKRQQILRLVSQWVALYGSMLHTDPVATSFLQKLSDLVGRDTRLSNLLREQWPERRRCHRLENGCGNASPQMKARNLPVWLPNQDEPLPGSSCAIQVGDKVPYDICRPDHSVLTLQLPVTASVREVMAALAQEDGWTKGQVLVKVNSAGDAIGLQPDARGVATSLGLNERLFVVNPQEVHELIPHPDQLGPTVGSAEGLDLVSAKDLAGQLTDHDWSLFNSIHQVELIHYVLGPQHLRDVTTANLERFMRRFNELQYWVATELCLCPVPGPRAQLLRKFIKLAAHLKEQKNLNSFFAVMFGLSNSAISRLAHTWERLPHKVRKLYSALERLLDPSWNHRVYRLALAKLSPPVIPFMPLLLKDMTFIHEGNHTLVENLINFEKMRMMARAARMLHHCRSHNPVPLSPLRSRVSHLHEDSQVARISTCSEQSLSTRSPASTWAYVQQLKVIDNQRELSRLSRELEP
Chain of Rap guanine nucleotide exchange factor 4 (Homo sapiens) (Q8WZA2 whole entry, looked up): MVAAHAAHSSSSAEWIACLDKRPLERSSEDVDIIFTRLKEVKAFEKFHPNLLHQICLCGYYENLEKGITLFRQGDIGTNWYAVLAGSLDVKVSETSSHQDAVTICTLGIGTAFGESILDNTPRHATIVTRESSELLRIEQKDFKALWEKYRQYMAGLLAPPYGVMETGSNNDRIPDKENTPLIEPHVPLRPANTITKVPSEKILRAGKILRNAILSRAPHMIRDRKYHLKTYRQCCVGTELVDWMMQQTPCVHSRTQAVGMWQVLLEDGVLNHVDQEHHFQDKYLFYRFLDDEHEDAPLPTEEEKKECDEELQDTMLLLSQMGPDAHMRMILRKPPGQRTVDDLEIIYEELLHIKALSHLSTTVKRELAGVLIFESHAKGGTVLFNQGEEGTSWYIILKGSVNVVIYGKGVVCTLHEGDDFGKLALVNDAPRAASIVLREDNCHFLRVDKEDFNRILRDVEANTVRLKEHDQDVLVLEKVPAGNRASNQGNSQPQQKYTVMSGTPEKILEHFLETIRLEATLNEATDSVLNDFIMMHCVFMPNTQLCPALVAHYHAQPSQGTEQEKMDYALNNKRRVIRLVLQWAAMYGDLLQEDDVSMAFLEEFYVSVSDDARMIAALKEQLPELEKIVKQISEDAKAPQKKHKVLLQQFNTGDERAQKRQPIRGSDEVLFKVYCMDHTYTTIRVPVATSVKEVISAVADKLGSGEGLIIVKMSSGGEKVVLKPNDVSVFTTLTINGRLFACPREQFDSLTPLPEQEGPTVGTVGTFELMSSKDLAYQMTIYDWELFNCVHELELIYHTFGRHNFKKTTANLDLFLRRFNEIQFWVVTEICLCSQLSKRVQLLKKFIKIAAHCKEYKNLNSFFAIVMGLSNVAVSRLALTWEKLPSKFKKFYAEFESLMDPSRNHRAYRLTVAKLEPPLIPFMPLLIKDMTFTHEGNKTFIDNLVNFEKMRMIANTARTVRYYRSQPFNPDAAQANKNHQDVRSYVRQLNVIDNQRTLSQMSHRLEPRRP

For `Cc1oc2c(O)c(O)ccc2c(=O)c1-c1cnn(-c2ccccc2)c1`, the Potency entry in test [1] and in test [3] was “inactive” throughout. Moreover, the activation was 2.28% [at 17.1 µM, percent relative to cAMP agonist control] in test [2] and 28.8% [at 30.8 µM] in test [5]. Besides, the activity change, negative = inhibition in test [4] was -26.8% [at 30.8 µM].
Turning to `N#C/C(=C\c1ccc(OCc2ccc(C(=O)O)cc2)cc1)C(=O)N1CCOCC1`, the Potency result in test [1], in test [2], in test [4] and in test [5] was “inactive” in each case. Besides, the Potency in test [3] is 21.3 µM (active).
For `CC(C)(C)N1CC(c2nc3ccccc3n2CCOc2ccccc2)CC1=O` (stereo not given), the Potency entry in test [1], in test [2], in test [3], in test [4] and in test [5] was “inactive” each time.
`O=C(NCc1ccccc1)C(c1ccc(-c2ccccc2)cc1)n1c(=O)c(-c2ccco2)nc2ccccc21` (stereo not given): the Potency entry in test [1] and in test [3] was “inactive” in each case. Moreover, the activation was -1.87% [at 17.1 µM, percent relative to cAMP agonist control] in test [2] and 21.4% [at 30.8 µM] in test [5]. For the same compound, in test [4], the activity change, negative = inhibition is 1.9% [at 30.8 µM].
Turning to `Cc1nnc(Sc2cc(NCCCO)c([N+](=O)[O-])c3nonc23)s1`, the Potency entry in test [1] and in test [3] was “inactive” throughout. Further, the activation in test [2] was 3.11% [at 17.1 µM, percent relative to cAMP agonist control]. Further, the activity change, negative = inhibition in test [4] was 1.69% [at 30.8 µM]. The Potency in test [5] was 8.91 µM (active).
As to `O=C(O)c1cccc(N2C(=O)c3cc([N+](=O)[O-])cc4cc([N+](=O)[O-])cc(c34)C2=O)c1`, the Potency result in test [1], in test [2], in test [4] and in test [5] was “inactive” each time. Besides, in test [3], the Potency was 37.9 µM (active).
Consider `CCOC(=O)c1c(C)[nH]c(C(=O)OCC(=O)Nc2sccc2C(N)=O)c1C`, for which the Potency result in test [1], in test [2], in test [3], in test [4] and in test [5] was “inactive” each time.
Turning to `COc1ccc(C(=O)Nc2ccccc2-c2nnn(CC(N)=O)n2)cc1`, the Potency entry in test [1], in test [2], in test [3], in test [4] and in test [5] was “inactive” each time.
Regarding `O=C(NCC(c1ccco1)N1CCCC1)c1ccccc1Sc1ccc(C(F)(F)F)cc1[N+](=O)[O-]` (stereo not given), the Potency entry in test [1], in test [2], in test [3], in test [4] and in test [5] was “inactive” each time.
As to `CC(C)C(=O)NC(c1ccccc1)c1cc([N+](=O)[O-])c2cccnc2c1O` (stereo not given), the Potency entry in test [1] and in test [3] was “inactive” throughout. For the same compound, the activation in test [2] was 4.72% [at 17.1 µM, percent relative to cAMP agonist control]; in test [5], 39.4% [at 30.8 µM]. Further, the activity change, negative = inhibition in test [4] was -3.56% [at 30.8 µM].
For `CCOC(=O)Cc1csc(NC(=O)COc2ccc3ccccc3c2)n1`, the Potency result in test [1] and in test [3] was “inactive” in each case. For the same compound, the activation in test [2] is 9.25% [at 17.1 µM, percent relative to cAMP agonist control]; in test [5] it was 21.1% [at 30.8 µM]. Moreover, the activity change, negative = inhibition in test [4] was 5.57% [at 30.8 µM].
Regarding `COc1cc(Cl)cc(/C=N\NC(=O)c2ccc3c(c2)OCO3)c1O`, the Potency result in test [1], in test [2], in test [3], in test [4] and in test [5] was “inactive” throughout.
As for `Cc1ccc(Cl)cc1NC(=O)Nc1cn(CC(C)C)c(=O)c2ccccc12`, the Potency result in test [1], in test [2], in test [4] and in test [5] was “inactive” each time. For the same compound, the outcome in test [3] is “inactive [at 12.7 µM]”.
Take `CCCc1nc2c(Cl)cc(C(F)(F)F)cn2c1Cc1ccc(OC)cc1C`: the Potency result in test [1] and in test [3] was “inactive” in each case. In addition, the activation in test [2] is 5.33% [at 17.1 µM, percent relative to cAMP agonist control]; in test [5], 14.3% [at 30.8 µM]. The activity change, negative = inhibition in test [4] was -8.15% [at 30.8 µM].
With `O=c1[nH]n2c(=O)c3c([nH]c2c1N=Nc1cccc(Cl)c1)CCCC3`, the Potency entry in test [1] and in test [3] was “inactive” each time. The activation in test [2] was -16.2% [at 17.1 µM, percent relative to cAMP agonist control]; in test [5] it was -2.93% [at 30.8 µM]. Besides, in test [4], the activity change, negative = inhibition is -25.4% [at 30.8 µM].
On to `O=[N+]([O-])c1cc2oc3c(c2c(C=NCc2ccncc2)c1O)CCCC3`, for which the Potency entry in test [1] and in test [3] was “inactive” throughout. The activation is 1.74% [at 17.1 µM, percent relative to cAMP agonist control] in test [2] and 15.1% [at 30.8 µM] in test [5]. Also, the activity change, negative = inhibition in test [4] was -19.5% [at 30.8 µM].
Regarding `O=C(NCc1ccccc1)c1ccc2c(=O)[nH]c3c(C(=O)NCC4CCCO4)sc(=S)n3c2c1` (stereo not given), the Potency entry in test [1], in test [2], in test [3], in test [4] and in test [5] was “inactive” throughout.
Take `CC1=NN(c2ccc(Br)cc2)C(=O)/C1=C/c1cccs1`: the Potency entry in test [1] and in test [3] was “inactive” in each case. The activation in test [2] is 4.12% [at 17.1 µM, percent relative to cAMP agonist control]. Further, the activity change, negative = inhibition in test [4] was 29.1% [at 30.8 µM]. In addition, in test [5], the Potency is 14.1 µM (active).
Consider `COc1ccc(C(C#N)N2CCC(c3ccccc3)=N2)cc1` (stereo not given), for which the Potency entry in test [1], in test [2], in test [4] and in test [5] was “inactive” throughout. The Potency in test [3] is 7.57 µM (active).
With `CCOC(=O)C1=C(N)Oc2cc(O)ccc2C1c1ccccc1` (stereo not given), the Potency entry in test [1] and in test [3] was “inactive” each time. The activation is -4.25% [at 17.1 µM, percent relative to cAMP agonist control] in test [2] and 10.8% [at 30.8 µM] in test [5]. Further, the activity change, negative = inhibition in test [4] is -7.53% [at 30.8 µM].
As for `COc1ccccc1/C=C1\SC(=S)N(CCC(=O)Nc2ccc(C(=O)O)c(O)c2)C1=O`, the Potency result in test [1] and in test [3] was “inactive” in each case. In addition, the activation was 4.12% [at 17.1 µM, percent relative to cAMP agonist control] in test [2] and 10.4% [at 30.8 µM] in test [5]. In test [4], the activity change, negative = inhibition was -13.3% [at 30.8 µM].
